What all share (test): DAPPL (digital affinity profiling via proximity ligation, sequencing); 10 mM Tris-HCl pH 7.5, 50 mM NaCl, 1 mM DTT, 4% glycerol, room temperature, 30 min; GST-TFs on glutathione beads, 16-mer random dsDNA library, 0.1% formaldehyde crosslink after washing; high values mean tight binding
In experiment [1] the target is T1, FEV (Homo sapiens, UniProt Q99581 1-238).
T1 sequence: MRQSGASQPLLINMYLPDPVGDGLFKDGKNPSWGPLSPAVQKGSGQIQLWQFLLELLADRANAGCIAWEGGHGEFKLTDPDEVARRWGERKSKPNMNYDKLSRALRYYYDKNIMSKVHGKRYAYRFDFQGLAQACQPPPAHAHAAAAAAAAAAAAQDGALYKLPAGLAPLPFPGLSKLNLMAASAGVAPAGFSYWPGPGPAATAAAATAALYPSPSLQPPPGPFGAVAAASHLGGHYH
The note with it: protein: recombinant; tags: N-terminal GST; dsDNA, one strand shown. In a few lines:
(§1)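 Binding signal is each hexamer's read frequency for a factor divided by its frequency in the tag-only sample. The factors were GST-fused human transcription factors from yeast, captured on glutathione beads, DNA-barcoded and pooled with that sample. Pools were incubated with 200 nmole of a random double-stranded 16-mer DNA library in Tris/NaCl/DTT/glycerol buffer at room temperature for 30 min, then washed, crosslinked with 0.1% formaldehyde, proximity-ligated with BsaI/T4 ligase (1 h, 37 °C), PCR-amplified and sequenced on an Illumina NextSeq500.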

The target of experiment [2] is ETV5 (Homo sapiens, UniProt P41161 1-510). The note with it: protein: recombinant; tags: N-terminal GST; dsDNA, one strand shown. In outline:
as §1

The target in experiment [3] is HSF1 (Homo sapiens, UniProt Q00613 1-529). As to conditions: protein: recombinant; tags: N-terminal GST; chain copies: 3; dsDNA, one strand shown. In a few lines:
as §1

Experiment [4] deals with T2, SPIC (Homo sapiens, UniProt Q8N5J4 1-248).
T2 sequence: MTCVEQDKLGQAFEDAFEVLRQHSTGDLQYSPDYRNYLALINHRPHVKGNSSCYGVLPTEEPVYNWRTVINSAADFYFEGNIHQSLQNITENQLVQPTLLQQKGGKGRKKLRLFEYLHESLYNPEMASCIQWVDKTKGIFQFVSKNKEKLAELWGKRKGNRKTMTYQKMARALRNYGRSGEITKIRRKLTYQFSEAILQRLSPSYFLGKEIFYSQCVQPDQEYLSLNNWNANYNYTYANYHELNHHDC
As to conditions: protein: recombinant; tags: N-terminal GST; dsDNA, one strand shown. In outline: as §1

The target of experiment [5] is ELF4 (Homo sapiens, UniProt Q99607 1-663). As to conditions: protein: recombinant; tags: N-terminal GST; dsDNA, one strand shown. In a few lines: as §1
Experiment [6] deals with T3, ELK4 (Homo sapiens, UniProt P28324-2 1-405).
T3 sequence: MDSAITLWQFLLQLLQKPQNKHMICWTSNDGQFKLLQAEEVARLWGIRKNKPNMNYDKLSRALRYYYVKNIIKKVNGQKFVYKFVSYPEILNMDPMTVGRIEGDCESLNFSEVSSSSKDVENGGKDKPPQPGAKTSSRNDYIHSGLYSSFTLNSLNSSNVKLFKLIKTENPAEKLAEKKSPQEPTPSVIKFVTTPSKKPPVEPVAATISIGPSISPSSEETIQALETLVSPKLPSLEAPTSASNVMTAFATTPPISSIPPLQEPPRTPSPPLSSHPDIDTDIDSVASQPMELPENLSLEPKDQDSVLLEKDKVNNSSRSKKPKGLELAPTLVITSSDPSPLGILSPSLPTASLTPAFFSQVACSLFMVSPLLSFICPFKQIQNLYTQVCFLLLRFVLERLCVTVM
As to conditions: protein: recombinant; tags: N-terminal GST; dsDNA, one strand shown. In a few lines: as §1

For experiment [7], the target named is T4, ETV2 (Homo sapiens, UniProt O00321 1-342).
T4 sequence: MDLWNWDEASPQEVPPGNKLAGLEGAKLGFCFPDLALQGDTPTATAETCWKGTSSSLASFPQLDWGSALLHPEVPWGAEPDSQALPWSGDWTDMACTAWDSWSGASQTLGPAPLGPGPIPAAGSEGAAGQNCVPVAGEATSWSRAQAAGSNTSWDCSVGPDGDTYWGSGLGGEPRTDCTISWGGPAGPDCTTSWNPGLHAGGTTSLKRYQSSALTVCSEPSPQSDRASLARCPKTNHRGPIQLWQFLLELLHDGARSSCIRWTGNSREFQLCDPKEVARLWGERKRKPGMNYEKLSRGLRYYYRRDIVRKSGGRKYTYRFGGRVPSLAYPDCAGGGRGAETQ
The note with it: protein: recombinant; tags: N-terminal GST; dsDNA, one strand shown. In a few lines: as §1

Experiment [8] concerns the target T5, ELF3 (Homo sapiens, UniProt P78545 1-371).
T5 sequence: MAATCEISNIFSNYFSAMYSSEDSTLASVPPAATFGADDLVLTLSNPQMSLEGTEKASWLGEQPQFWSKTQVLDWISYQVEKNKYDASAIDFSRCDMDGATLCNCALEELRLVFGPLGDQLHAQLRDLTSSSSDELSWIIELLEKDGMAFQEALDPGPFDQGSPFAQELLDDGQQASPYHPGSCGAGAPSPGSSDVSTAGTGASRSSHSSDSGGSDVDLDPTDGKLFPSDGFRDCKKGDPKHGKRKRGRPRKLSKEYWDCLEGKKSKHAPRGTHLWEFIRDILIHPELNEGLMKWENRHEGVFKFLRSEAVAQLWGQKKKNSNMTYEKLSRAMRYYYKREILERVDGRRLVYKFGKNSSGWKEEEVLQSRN
The note with it: protein: recombinant; tags: N-terminal GST; dsDNA, one strand shown. In outline:
as §1

The target of experiment [9] is CRX (Homo sapiens, UniProt O43186 1-299). The note with it: protein: recombinant; tags: N-terminal GST; dsDNA, one strand shown. In a few lines: as §1
Experiment [10] concerns the target ETV1 (Homo sapiens, UniProt P50549 1-477). As to conditions: protein: recombinant; tags: N-terminal GST; dsDNA, one strand shown. In a few lines:
as §1

For experiment [11], the target named is T6, ERF (Homo sapiens, UniProt P50548 1-548).
T6 sequence: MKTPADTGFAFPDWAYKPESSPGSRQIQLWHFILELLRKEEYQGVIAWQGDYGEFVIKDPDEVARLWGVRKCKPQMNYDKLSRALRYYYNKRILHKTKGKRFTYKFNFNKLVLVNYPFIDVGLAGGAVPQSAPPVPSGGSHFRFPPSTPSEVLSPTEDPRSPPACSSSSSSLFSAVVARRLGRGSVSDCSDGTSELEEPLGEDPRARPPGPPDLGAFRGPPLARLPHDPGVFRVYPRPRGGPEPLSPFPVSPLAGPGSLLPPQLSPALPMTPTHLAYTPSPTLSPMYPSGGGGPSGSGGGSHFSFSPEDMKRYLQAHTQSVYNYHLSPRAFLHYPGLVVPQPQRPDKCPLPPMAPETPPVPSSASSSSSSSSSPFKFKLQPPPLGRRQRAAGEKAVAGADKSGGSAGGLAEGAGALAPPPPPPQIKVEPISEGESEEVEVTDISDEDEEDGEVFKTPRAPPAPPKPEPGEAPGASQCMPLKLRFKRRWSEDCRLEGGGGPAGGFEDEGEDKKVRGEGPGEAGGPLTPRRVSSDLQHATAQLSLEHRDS
As to conditions: protein: recombinant; tags: N-terminal GST; dsDNA, one strand shown. In a few lines: as §1

Experiment [12] addresses T7, ETV3L (Homo sapiens, UniProt Q6ZN32 1-361).
T7 sequence: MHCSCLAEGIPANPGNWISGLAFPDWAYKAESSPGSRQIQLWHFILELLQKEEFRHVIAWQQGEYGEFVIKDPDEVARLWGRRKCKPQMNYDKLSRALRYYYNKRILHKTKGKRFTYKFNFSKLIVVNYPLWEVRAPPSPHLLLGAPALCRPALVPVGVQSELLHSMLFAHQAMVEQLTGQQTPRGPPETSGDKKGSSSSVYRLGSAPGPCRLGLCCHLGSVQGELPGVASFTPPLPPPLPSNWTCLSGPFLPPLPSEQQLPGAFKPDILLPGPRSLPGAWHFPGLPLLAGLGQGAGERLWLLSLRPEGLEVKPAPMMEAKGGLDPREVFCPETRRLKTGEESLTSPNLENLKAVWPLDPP
As to conditions: protein: recombinant; tags: N-terminal GST; dsDNA, one strand shown. In a few lines: as §1

For experiment [13], the target named is T8, ETS2 (Homo sapiens, UniProt P15036 1-469).
T8 sequence: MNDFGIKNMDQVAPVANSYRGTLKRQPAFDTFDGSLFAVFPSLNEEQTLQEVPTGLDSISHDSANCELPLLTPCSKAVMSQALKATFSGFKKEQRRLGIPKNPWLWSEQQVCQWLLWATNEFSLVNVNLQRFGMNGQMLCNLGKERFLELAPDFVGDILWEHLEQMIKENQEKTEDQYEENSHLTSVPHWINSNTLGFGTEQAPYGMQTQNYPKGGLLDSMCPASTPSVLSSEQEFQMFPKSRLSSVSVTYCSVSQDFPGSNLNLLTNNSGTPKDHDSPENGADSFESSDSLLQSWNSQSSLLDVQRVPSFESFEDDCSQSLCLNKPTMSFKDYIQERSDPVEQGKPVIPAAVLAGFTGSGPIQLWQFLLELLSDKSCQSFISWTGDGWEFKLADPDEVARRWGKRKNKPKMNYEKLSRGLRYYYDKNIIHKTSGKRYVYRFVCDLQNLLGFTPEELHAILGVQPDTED
The note with it: protein: recombinant; tags: N-terminal GST; dsDNA, one strand shown. In outline: as §1

Experiment [14] addresses T9, SPDEF (Homo sapiens, UniProt O95238 1-335).
T9 sequence: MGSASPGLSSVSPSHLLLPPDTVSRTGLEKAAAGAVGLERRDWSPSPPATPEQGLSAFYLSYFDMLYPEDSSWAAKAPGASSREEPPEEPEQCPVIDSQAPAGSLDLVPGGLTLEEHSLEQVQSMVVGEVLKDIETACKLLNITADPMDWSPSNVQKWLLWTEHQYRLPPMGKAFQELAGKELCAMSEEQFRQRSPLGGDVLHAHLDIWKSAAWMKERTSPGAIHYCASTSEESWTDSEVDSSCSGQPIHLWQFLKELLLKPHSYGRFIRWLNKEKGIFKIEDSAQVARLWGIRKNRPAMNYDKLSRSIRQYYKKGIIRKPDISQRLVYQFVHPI
The note with it: protein: recombinant; tags: N-terminal GST; dsDNA, one strand shown. In a few lines: as §1

Experiment [15] addresses T10, ETV7 (Homo sapiens, UniProt Q9Y603 1-341).
T10 sequence: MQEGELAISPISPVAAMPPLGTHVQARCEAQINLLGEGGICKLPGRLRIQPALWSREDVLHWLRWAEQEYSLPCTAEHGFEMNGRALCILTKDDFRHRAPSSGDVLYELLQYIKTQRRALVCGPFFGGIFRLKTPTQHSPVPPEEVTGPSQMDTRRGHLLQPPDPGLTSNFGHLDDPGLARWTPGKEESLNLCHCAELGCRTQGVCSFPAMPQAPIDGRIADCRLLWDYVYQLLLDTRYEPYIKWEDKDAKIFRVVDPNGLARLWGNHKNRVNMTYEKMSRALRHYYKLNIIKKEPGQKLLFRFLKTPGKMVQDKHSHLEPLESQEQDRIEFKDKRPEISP
The note with it: protein: recombinant; tags: N-terminal GST; dsDNA, one strand shown. In outline:
as §1

Experiment [16] has as its target T11, ELF5 (Homo sapiens, UniProt Q9UKW6-2 1-255).
T11 sequence: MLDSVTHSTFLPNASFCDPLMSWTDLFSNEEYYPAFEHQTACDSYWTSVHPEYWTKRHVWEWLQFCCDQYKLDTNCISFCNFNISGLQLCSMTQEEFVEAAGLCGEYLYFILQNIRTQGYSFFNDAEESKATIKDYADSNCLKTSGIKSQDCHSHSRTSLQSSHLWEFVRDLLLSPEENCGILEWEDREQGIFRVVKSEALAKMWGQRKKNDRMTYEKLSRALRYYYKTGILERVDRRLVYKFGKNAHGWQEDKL
The note with it: protein: recombinant; tags: N-terminal GST; dsDNA, one strand shown. In outline:
as §1

The target of experiment [17] is T12, ETV3 (Homo sapiens, UniProt P41162-2 1-143).
T12 sequence: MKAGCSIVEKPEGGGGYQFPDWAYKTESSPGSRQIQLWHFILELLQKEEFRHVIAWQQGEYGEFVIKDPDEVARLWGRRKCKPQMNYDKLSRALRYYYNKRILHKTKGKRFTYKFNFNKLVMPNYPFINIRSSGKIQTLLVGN
The note with it: protein: recombinant; tags: N-terminal GST; dsDNA, one strand shown. In a few lines:
as §1

Experiment [18] deals with ETV6 (Homo sapiens, UniProt P41212 1-452). As to conditions: protein: recombinant; tags: N-terminal GST; dsDNA, one strand shown. In a few lines:
as §1

For one sequence, binding signal results are on record in paper PMC7862700, “An all-to-all approach to the identification of sequence-specific readers for epigenetic DNA modifications on cytosine”.

ETV1, sequence (P50549 whole entry): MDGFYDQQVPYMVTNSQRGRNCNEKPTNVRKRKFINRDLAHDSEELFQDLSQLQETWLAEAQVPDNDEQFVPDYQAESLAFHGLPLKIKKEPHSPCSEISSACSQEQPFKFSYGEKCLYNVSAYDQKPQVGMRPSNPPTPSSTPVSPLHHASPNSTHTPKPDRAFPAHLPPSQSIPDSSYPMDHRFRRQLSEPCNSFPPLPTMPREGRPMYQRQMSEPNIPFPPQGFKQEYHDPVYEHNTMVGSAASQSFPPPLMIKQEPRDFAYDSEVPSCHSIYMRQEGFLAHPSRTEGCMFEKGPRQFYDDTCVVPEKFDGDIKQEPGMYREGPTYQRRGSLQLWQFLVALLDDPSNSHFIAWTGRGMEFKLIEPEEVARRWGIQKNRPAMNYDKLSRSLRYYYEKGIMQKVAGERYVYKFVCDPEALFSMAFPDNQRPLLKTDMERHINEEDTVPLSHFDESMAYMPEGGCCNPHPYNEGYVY
ELF4, sequence (Q99607 whole entry): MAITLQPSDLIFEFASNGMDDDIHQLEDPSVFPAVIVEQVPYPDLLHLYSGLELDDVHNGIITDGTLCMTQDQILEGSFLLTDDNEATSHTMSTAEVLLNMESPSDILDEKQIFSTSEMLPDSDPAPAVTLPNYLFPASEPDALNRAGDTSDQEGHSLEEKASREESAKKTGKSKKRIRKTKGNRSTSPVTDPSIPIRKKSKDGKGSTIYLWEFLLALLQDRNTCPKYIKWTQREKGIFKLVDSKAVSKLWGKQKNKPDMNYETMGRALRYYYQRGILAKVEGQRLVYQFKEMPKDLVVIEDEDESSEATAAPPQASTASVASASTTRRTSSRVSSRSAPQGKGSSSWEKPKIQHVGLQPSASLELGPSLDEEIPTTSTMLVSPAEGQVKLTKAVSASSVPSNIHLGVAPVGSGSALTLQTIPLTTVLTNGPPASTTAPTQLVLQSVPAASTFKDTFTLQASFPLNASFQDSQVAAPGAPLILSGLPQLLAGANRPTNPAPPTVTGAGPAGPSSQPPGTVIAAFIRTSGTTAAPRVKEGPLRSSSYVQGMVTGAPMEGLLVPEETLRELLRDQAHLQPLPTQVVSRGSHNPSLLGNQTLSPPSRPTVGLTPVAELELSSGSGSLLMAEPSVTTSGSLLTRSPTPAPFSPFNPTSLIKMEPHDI
HSF1, sequence (Q00613 whole entry): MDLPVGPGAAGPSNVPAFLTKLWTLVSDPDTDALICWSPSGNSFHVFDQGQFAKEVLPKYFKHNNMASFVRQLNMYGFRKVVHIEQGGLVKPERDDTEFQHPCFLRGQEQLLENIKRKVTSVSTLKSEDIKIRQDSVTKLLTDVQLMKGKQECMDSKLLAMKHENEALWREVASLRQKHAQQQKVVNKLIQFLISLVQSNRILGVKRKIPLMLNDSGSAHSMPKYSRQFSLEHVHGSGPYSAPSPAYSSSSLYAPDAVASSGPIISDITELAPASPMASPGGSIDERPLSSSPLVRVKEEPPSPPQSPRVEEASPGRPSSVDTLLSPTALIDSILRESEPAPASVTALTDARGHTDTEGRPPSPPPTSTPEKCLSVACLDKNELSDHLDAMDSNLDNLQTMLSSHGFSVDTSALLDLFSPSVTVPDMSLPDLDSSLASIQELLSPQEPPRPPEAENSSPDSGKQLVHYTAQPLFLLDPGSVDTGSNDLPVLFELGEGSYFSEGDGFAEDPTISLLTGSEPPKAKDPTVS
CRX, sequence (O43186 whole entry): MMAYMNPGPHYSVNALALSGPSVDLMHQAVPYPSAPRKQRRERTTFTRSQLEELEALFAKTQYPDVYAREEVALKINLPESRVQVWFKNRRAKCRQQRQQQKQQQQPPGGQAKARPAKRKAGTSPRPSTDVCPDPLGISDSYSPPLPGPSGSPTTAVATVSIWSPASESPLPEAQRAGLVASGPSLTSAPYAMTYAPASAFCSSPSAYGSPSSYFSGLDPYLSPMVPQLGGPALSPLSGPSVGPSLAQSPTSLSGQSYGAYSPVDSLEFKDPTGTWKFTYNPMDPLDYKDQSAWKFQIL
ETV5, sequence (P41161 whole entry): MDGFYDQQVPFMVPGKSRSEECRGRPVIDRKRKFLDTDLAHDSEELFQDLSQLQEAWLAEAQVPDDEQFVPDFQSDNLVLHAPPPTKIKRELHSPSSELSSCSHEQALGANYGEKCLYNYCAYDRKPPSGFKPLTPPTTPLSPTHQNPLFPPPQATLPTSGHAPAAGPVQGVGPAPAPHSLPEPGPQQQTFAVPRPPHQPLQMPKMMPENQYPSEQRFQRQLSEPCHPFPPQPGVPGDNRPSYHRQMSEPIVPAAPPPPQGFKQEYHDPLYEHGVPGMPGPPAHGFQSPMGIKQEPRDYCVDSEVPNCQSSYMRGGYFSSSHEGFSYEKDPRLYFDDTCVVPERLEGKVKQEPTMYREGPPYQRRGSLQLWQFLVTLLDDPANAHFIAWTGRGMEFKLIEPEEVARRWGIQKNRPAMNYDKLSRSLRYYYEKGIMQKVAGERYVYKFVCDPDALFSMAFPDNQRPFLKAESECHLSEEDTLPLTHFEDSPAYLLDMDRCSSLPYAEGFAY
ETV6, sequence (P41212 whole entry): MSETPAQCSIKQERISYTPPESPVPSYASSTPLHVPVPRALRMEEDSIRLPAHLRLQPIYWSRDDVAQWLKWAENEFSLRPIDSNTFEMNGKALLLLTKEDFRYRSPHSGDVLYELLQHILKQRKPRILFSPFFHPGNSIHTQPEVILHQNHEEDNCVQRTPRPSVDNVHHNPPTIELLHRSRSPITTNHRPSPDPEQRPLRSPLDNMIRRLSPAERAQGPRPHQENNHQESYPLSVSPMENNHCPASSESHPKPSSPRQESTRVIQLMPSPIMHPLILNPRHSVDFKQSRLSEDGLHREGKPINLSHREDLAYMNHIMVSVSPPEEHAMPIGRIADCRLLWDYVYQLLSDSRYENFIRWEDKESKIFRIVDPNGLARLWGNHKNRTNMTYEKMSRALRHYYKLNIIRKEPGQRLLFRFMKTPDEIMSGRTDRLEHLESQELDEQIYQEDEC

Turning to TACTAT, the binding signal in experiment [1] is 1.31 fold enrichment (6-mer frequency, TF over GST control); in [2] it was 1.31 fold enrichment (6-mer frequency, TF over GST control); in [3] it was 1.37 fold enrichment (6-mer frequency, TF over GST control); in experiment [4], 1.45 fold enrichment (6-mer frequency, TF over GST control); in experiment [5] it was 1.35 fold enrichment (6-mer frequency, TF over GST control); in experiment [6], 1.33 fold enrichment (6-mer frequency, TF over GST control). In addition, the binding signal in [7] was 1.4 fold enrichment (6-mer frequency, TF over GST control); in experiment [8], 1.2 fold enrichment (6-mer frequency, TF over GST control); in experiment [9], 1.48 fold enrichment (6-mer frequency, TF over GST control); in experiment [10], 1.28 fold enrichment (6-mer frequency, TF over GST control); in experiment [11] it was 1.38 fold enrichment (6-mer frequency, TF over GST control); in experiment [12], 1.25 fold enrichment (6-mer frequency, TF over GST control). Besides, the binding signal was 1.37 fold enrichment (6-mer frequency, TF over GST control) in experiment [13]; 1.37 fold enrichment (6-mer frequency, TF over GST control) in experiment [14]; 1.35 fold enrichment (6-mer frequency, TF over GST control) in experiment [15]; 1.27 fold enrichment (6-mer frequency, TF over GST control) in [16]; 1.36 fold enrichment (6-mer frequency, TF over GST control) in experiment [17]; 1.39 fold enrichment (6-mer frequency, TF over GST control) in [18].
